Laboratory results from PubChem BioAssay.

assay: PSAC antagonists in infected red cells, primary screen, cell-based, P. falciparum Indochina, OD700, 18 h (AID 1157); conditions: P. falciparum Indochina infected erythrocytes, osmotic lysis OD700, 18 h; higher = more signal, called active from +8 up or from −8 down

z-score, inactive:
COCCOC(=O)N1C(=O)[C@@]2(c3cc(C#Cc4ccc(OC)cc4)ccc31)[C@H](C(=O)N1CCCCCCC1)[C@H]1C(=O)O[C@H](c3ccccc3)[C@H](c3ccccc3)N1[C@@H]2c1ccc(O)cc1 -0.518
COc1cc2c(cc1OC)CN(C(=O)[C@H]1[C@@H]3C(=O)O[C@@H](c4ccccc4)[C@@H](c4ccccc4)N3[C@@H](c3ccc(OCCO)cc3)[C@]13C(=O)Nc1ccc(C#CC4(O)CCCCCC4)cc13)CC2 1.35
CCCC[C@@H]1C[C@H]1[C@@H](NC(=O)c1cccnc1)c1ccc(-c2ccccc2)cc1 0.445
CON(C)C(=O)C=C1C[C@@H](c2cccc(Cl)c2)O[C@@H](c2cccc(Cl)c2)O1 1.47
COCCCNC(=O)[C@]1(CCC(=O)OC(C)(C)C)N=C(c2ccc(OCCCO)cc2)O[C@@H]1c1ccccc1 0.57
C=CCOC(=O)[C@H]1[C@@H]2C(=O)O[C@@H](c3ccccc3)[C@@H](c3ccccc3)N2[C@@H](c2ccc(OCCOC(=O)[C@H]3C[C@H]4C(=O)N[C@@H](Cc5ccccc5)C(=O)N4[C@H]3c3ccc(O)cc3)cc2)[C@]12C(=O)Nc1ccc(I)cc12 1.06
CC(C)(C)N1CC=CC23O[C@@H]4C=CCOC(=O)[C@@H]4[C@H]2C(=O)N(CCCO)[C@@H]3C1=O (stereo partly specified) -1.53
NCCCCCCNC(=O)[C@@H]1C[C@@H]2C(=O)N3CCC[C@H]3C(=O)N2[C@@H]1c1ccc(O)cc1 0.105
CCCCC(CC)C(O)C1C=CC2C(=O)N(c3ccccc3)C(=O)C2N1Nc1ccc([N+](=O)[O-])cc1 (stereo unspecified) 0.487
C=C(COC)/C(=C/C[C@@H](OC(=O)c1ccncc1)c1ccc(CO)o1)c1cnc2ccccc2c1 0.234
COCCCNC(=O)[C@@H]1c2ccccc2C(=O)N(Cc2ccccc2C(F)(F)F)[C@H]1c1ccc(CO)cc1 -0.0633
CCCN1C(=O)[C@]2(Cc3ccccc3)N=C(c3ccc(OCCCO)cc3)O[C@@H]2c2ccccc21 4.25
CO[C@H]1O[C@H](CO)[C@@H](OC(=O)Nc2ccccc2-c2ccccc2)[C@H](OC(=O)Nc2ccc3c(c2)OCO3)[C@@H]1OC(=O)Nc1ccc2c(c1)OCO2 1.11
COCCOC(=O)N1C(=O)[C@@]2(c3cc(C#CC4(O)CCCCCC4)ccc31)[C@H](C(N)=O)[C@H]1C(=O)O[C@H](c3ccccc3)[C@H](c3ccccc3)N1[C@@H]2c1ccc(O)cc1 -0.125
CC(CO)N1C(=O)[C@@H]2C3C(=O)OCCC/C=C\[C@H]3OC23C=CCN(Cn2nnc4ccccc42)C(=O)[C@@H]13 (stereo partly specified) 0.502
C[C@]1(C(=O)NC2CC2)c2ccccc2C(=O)N(Cc2ccc(OC(F)(F)F)cc2)[C@H]1c1ccc(CO)cc1 0.0105
COc1ccc([Si](C)(C)[C@H]2[C@H](CCn3cc([C@H](O)c4ccccc4)nn3)O[C@@]3(C(=O)N(Cc4cccc(N5C(=O)c6cccc7cccc5c67)c4)c4ccccc43)[C@@H]2C)cc1 0.376
COc1ccc([Si](C)(C)[C@H]2[C@H](CCO)O[C@@]3(C(=O)N(Cc4cccc(N5CCCCC5=O)c4)c4ccccc43)[C@@H]2C)cc1 1.38
O=C1O[C@@H](c2ccccc2)[C@@H](c2ccccc2)N2[C@@H](c3ccc(O)cc3)[C@]3(C(=O)Nc4ccc(C#CCCO)cc43)[C@@H](C(=O)NC[C@H](O)c3ccccc3)[C@H]12 0.0695
CC(C)CN1C(=O)[C@@]2(Cc3ccccc31)c1ccccc1C(=O)N(Cc1ccccc1C(F)(F)F)[C@H]2c1ccc(CO)cc1 -0.48
CC(C)C(O)C1C=CC2C(=O)N(C)C(=O)C2N1N(c1ccccc1)c1ccccc1 (stereo unspecified) 1.05
C=CCC(OC(C)=O)[C@@H]1[C@@H](N(Cc2ccc(-c3ccccc3)cc2)C(=O)c2cccc3ccccc23)c2cc(OCCCO)ccc2N1C(=O)Cc1ccc2ccccc2c1 (stereo partly specified) 0.283
Cc1ccc(S[C@]2(C(=O)NC3CC3)CC(=O)N(Cc3ccccc3Cl)[C@@H]2c2ccc(CO)cc2I)cc1 0.0589
O=C1NCC(=O)N2[C@@H]1C[C@@H](C(=O)O)[C@H]2c1ccc(O)cc1 -0.0173
CC(C)CNC(=O)[C@@]1(c2ccc([N+](=O)[O-])cc2)CC(=O)N(C2CCCCC2)[C@@H]1c1ccc(CO)cc1I 0.794
COc1ccc(NN2C(C(O)c3ccccn3)C=CC3C(=O)N(C4CCCCC4)C(=O)C32)cc1 (stereo unspecified) 0.536
[N-]=[N+]=NCc1ccccc1C[C@@]1(C(N)=O)N=C(c2ccc(OCCCO)cc2)O[C@@H]1c1ccccc1CN=[N+]=[N-] 1.38
CN1C(=O)C2C=CC(C(O)c3c(F)cccc3Cl)N(Nc3ccccc3)C2C1=O (stereo unspecified) 1.12
COC(=O)c1c(CC[C@@H](CO)NC(=O)N[C@H](Cn2cc(-c3ccccc3C)nn2)C(C)C)oc(C(C)=O)c1C(=O)OC -0.52
C=CCOC(=O)[C@@H]1[C@H]2C(=O)O[C@H](c3ccccc3)[C@H](c3ccccc3)N2[C@H](c2ccc(OCCOC(=O)[C@H]3C[C@H]4C(=O)N[C@@H](CCCCN(C)C)C(=O)N4[C@H]3c3cccc(OCCO)c3)cc2)[C@@]12C(=O)Nc1ccc(I)cc12 0.865
COc1ccc([Si](C)(C)[C@@H]2[C@@H](CCO)O[C@]3(C(=O)N(Cc4cccc(N5C(=O)c6ccccc6Oc6ccccc65)c4)c4ccccc43)[C@H]2C)cc1 1.77
C=CC[C@]1(C(=O)N(C)C)N=C(c2ccc(OCCCO)cc2)O[C@H]1c1ccccc1N=[N+]=[N-] 7.33
COCCOC(=O)N1C(=O)[C@@]2(c3cc(C#CCC(C(=O)OC)C(=O)OC)ccc31)[C@H](c1ccc(OCCO)cc1)N1[C@H](c3ccccc3)[C@H](c3ccccc3)OC(=O)[C@H]1[C@@H]2C(=O)N1CCN(c2ncccn2)CC1 -0.0311
COCCOC(=O)N1C(=O)[C@@]2(c3cc(C#CC4(O)CCCCCC4)ccc31)[C@H](c1ccccc1OCCO)N1[C@H](c3ccccc3)[C@H](c3ccccc3)OC(=O)[C@H]1[C@@H]2C(N)=O 0.76
C=CCNC(=O)[C@H]1[C@@H]2C(=O)O[C@@H](c3ccccc3)[C@@H](c3ccccc3)N2[C@@H](c2ccccc2OCCO)[C@]12C(=O)N(C(=O)OCCOC)c1ccc(C#CC3=CCCCC3)cc12 0.725
C=CCN1C(=O)[C@@]2(O[C@@H](CCn3cc([C@H](O)c4ccccc4)nn3)[C@H]([Si](C)(C)c3ccc(OC)cc3)[C@H]2C)c2ccccc21 0.916
